Several values for one entry are separate records, joined by “and”; a condition that tells them apart may be missing. Equal values may be shown once. Inconclusive results are not listed. Activity calls are given as the source filed them. Calls come from the whole dose curve; as a rule, active = well fitted curve in the direction sought with a large enough effect; inconclusive = small, poorly fitted or top-dose-only effect, or another doubt; inactive = no such curve, though single readings can be large; an effect the other way counts as inactive or inconclusive.
Legend:
MCC-13 = experiment: qHTS assay to identify novel small-molecules to repurpose for Merkel cell carcinoma treatment (AID 1296009); settings: MCC and control cell lines, CellTiter-Glo viability, 72 h; series mostly up to 46 µM; note: nearly all actives have a fitted effect of over 60% in size
In short: (§1)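 After compound transfer in DMSO, plates were kept 72 hr at 37 degree celsius. Luminescent ATP signal from CellTiter-Glo served as viability measure, normalized against DMSO and no-cell controls.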

MCC-26 = experiment: as above; settings: MCC and control cell lines, CellTiter-Glo viability, 72 h; series mostly up to 46 µM
In short: as §1

MKL-1 = experiment: as above; settings: MCC and control cell lines, CellTiter-Glo viability, 72 h; series mostly up to 46 µM
In short: as §1

MKL-2 = experiment: as above; settings: MCC and control cell lines, CellTiter-Glo viability, 72 h; series mostly up to 46 µM
In short: as §1

UISO = experiment: as above; settings: MCC and control cell lines, CellTiter-Glo viability, 72 h; series mostly up to 46 µM
In short: as §1

WaGa = experiment: as above; settings: MCC and control cell lines, CellTiter-Glo viability, 72 h; series mostly up to 46 µM
In short: as §1

C33A = experiment: Primary qHTS to identify gynecologic anti-cancer compounds using libraries of approved drugs and bioactive compounds (AID 1345084); settings: Gynecologic cancer cell panel viability, ATPlite luminescence, 48 h; series mostly up to 57.5 µM; note: nearly all actives have a fitted effect of over 55% in size; note: potency is the fitted concentration of half-maximal effect
In short: (§2)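 48 h compound exposure at 37 C, 5% CO2; five-point qHTS. ATPlite luminescence readout of cell ATP.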

CAOV3 = experiment: as above; settings: Gynecologic cancer cell panel viability, ATPlite luminescence, 48 h; series mostly up to 57.5 µM
In short: as §2

CASKI = experiment: as above; settings: Gynecologic cancer cell panel viability, ATPlite luminescence, 48 h; series mostly up to 57.5 µM
In short: as §2

Es-2 = experiment: as above; settings: Gynecologic cancer cell panel viability, ATPlite luminescence, 48 h; series mostly up to 57.5 µM
In short: as §2

HeLa = experiment: as above; settings: Gynecologic cancer cell panel viability, ATPlite luminescence, 48 h; series mostly up to 57.5 µM
In short: as §2

Hek293T = experiment: as above; settings: Gynecologic cancer cell panel viability, ATPlite luminescence, 48 h, control line for the selectivity index; series mostly up to 57.5 µM
In short: as §2

JEG-3 = experiment: as above; settings: Gynecologic cancer cell panel viability, ATPlite luminescence, 48 h; series mostly up to 57.5 µM
In short: as §2

OV90 = experiment: as above; settings: Gynecologic cancer cell panel viability, ATPlite luminescence, 48 h; series mostly up to 57.5 µM
In short: as §2

PA-1 = experiment: as above; settings: Gynecologic cancer cell panel viability, ATPlite luminescence, 48 h; series mostly up to 57.5 µM
In short: as §2

SKOV3 = experiment: as above; settings: Gynecologic cancer cell panel viability, ATPlite luminescence, 48 h; series mostly up to 57.5 µM
In short: as §2

Tov-21-G = experiment: as above; settings: Gynecologic cancer cell panel viability, ATPlite luminescence, 48 h; series mostly up to 57.5 µM
In short: as §2

Tov112D = experiment: as above; settings: Gynecologic cancer cell panel viability, ATPlite luminescence, 48 h; series mostly up to 57.5 µM
In short: as §2

[1] = Drug repurposing screens with cells derived from glioblastoma tumor samples (AID 1345199); settings: GBM patient neurospheres viability, ATP luminescence, 48 h; note: nearly all actives have a fitted effect of over 40% in size; note: potency is the fitted concentration of half-maximal effect
In short: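 Four patient lines of CD133+ GBM neurospheres were screened at several concentrations; hits were retested in those lines plus three slower-growing GBM lines, using 48-hour treatment and ATP-based viability.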

[2] = at 45.9 µM (top of the series), tumour line B
[3] = at 45.9 µM (top of the series), tumour line D
[4] = at 46 µM (top of the series), tumour line A
[5] = at 46.1 µM (top of the series), tumour line C
[6] = at 21.2 µM (top of the series), tumour line B
% is set by controls: 0 for no effect and ±100 for the full control effect.

O=C(Nc1ccc(Cl)c(Cl)c1)C1CC1
active: Potency ([1]; tumour line A) 28.2 µM | Potency ([1]; tumour line C) 23.1 µM | Potency ([1]; tumour line D) 20 µM
inactive: Potency (MCC-13) | Potency (MCC-26) | Potency (MKL-1) | Potency (MKL-2) | Potency (UISO) | Potency (WaGa) | Potency (C33A) | Potency (CAOV3) | Potency (CASKI) | Potency (Es-2) | Potency (HeLa) | Potency (Hek293T) | Potency (JEG-3) | Potency (OV90) | Potency (PA-1) | Potency (SKOV3) | Potency (Tov-21-G) | Potency (Tov112D) | activity, negative = cell killing [1, 2] -26.9%

CC(=O)OCC(=O)NCCCOc1cccc(CN2CCCCC2)c1
inactive: Potency (MCC-13) | Potency (MCC-26) | Potency (MKL-1) | Potency (MKL-2) | Potency (UISO) | Potency (WaGa) | Potency (C33A) | Potency (CAOV3) | Potency (CASKI) | Potency (Es-2) | Potency (HeLa) | Potency (Hek293T) | Potency (JEG-3) | Potency (OV90) | Potency (PA-1) | Potency (Tov-21-G) | Potency (Tov112D) | activity, negative = cell killing [1, 2] 0.906% and -1.58% | activity, negative = cell killing [1, 3] -12.4% and -6.14% | activity, negative = cell killing [1, 4] -17.5% | activity, negative = cell killing [1, 5] -13.4% and 4.52%

NCCC(O)(P(=O)(O)O)P(=O)(O)O
inactive: Potency (MCC-13) | Potency (MCC-26) | Potency (MKL-1) | Potency (MKL-2) | Potency (UISO) | Potency (WaGa) | Potency (C33A) | Potency (CAOV3) | Potency (CASKI) | Potency (Es-2) | Potency (HeLa) | Potency (Hek293T) | Potency (JEG-3) | Potency (OV90) | Potency (PA-1) | Potency (SKOV3) | Potency (Tov-21-G) | Potency (Tov112D) | activity, negative = cell killing [1, 2] -6.03% | activity, negative = cell killing [1, 3] -13.5% | activity, negative = cell killing [1, 4] -19.5% | activity, negative = cell killing [1, 5] -12.2%

CN(C)CC/C=C1/c2ccccc2COc2ccc(CC(=O)O)cc21
inactive: Potency (MCC-13) | Potency (MCC-26) | Potency (MKL-1) | Potency (MKL-2) | Potency (UISO) | Potency (WaGa) | Potency (C33A) | Potency (CAOV3) | Potency (CASKI) | Potency (Es-2) | Potency (HeLa) | Potency (Hek293T) | Potency (JEG-3) | Potency (OV90) | Potency (PA-1) | Potency (SKOV3) | Potency (Tov-21-G) | Potency (Tov112D) | activity, negative = cell killing [1, 2] -11.5% | activity, negative = cell killing [1, 3] 1.66% | activity, negative = cell killing [1, 4] -15.4% | activity, negative = cell killing [1, 5] 4.5%

C[C@]12CC[C@H]3[C@@H](CCC4=CC(=O)CC[C@@]43C)[C@@H]1CC[C@@H]2C(=O)CO
inactive: Potency (MCC-13) | Potency (MCC-26) | Potency (MKL-1) | Potency (MKL-2) | Potency (UISO) | Potency (WaGa) | Potency (C33A) | Potency (CAOV3) | Potency (CASKI) | Potency (Es-2) | Potency (Hek293T) | Potency (JEG-3) | Potency (OV90) | Potency (Tov-21-G) | Potency (Tov112D) | activity, negative = cell killing [1, 6] -21.2% | activity, negative = cell killing ([1]; at 21.2 µM (top of the series), tumour line D) -27.5%
active: Potency (HeLa) 3.55 µM | Potency (PA-1) 22.4 µM

O=c1[nH]c(=O)n([C@H]2CCCO2)cc1F
inactive: Potency (MCC-13) | Potency (MCC-26) | Potency (MKL-1) | Potency (MKL-2) | Potency (UISO) | Potency (WaGa) | Potency (C33A) | Potency (CAOV3) | Potency (CASKI) | Potency (Es-2) | Potency (HeLa) | Potency (Hek293T) | Potency (JEG-3) | Potency (OV90) | Potency (PA-1) | Potency (Tov-21-G) | Potency (Tov112D)

CCN(CCCCOC(=O)c1ccc(OC)c(OC)c1)C(C)Cc1ccc(OC)cc1 (stereo not drawn)
inactive: Potency (MCC-13) | Potency (MCC-26) | Potency (MKL-1) | Potency (MKL-2) | Potency (UISO) | Potency (WaGa) | Potency (C33A) | Potency (CAOV3) | Potency (CASKI) | Potency (Es-2) | Potency (HeLa) | Potency (Hek293T) | Potency (JEG-3) | Potency (PA-1) | Potency (SKOV3) | Potency (Tov-21-G) | Potency (Tov112D) | activity, negative = cell killing ([1]; at 20 µM (top of the series), tumour line C) -2.24% | activity, negative = cell killing [1, 6] -9.34%
active: Potency ([1]; tumour line A) 5.62 µM

CCCCN1CCCC1C(=O)Nc1c(C)cc(C)cc1C (stereo not drawn)
active: Potency ([1]; tumour line A) 22.4 µM
inactive: Potency (MCC-13) | Potency (MCC-26) | Potency (MKL-1) | Potency (MKL-2) | Potency (UISO) | Potency (WaGa) | Potency (C33A) | Potency (CAOV3) | Potency (CASKI) | Potency (Es-2) | Potency (HeLa) | Potency (Hek293T) | Potency (JEG-3) | Potency (PA-1) | Potency (SKOV3) | Potency (Tov-21-G) | Potency (Tov112D) | activity, negative = cell killing [1, 2] -5.63% | activity, negative = cell killing [1, 3] -4.43% | activity, negative = cell killing [1, 5] -15.9%

O=C(Nc1ccc(Oc2ccc(Cl)cc2)c(Cl)c1)c1cc(I)cc(I)c1O
inactive: Potency (MCC-13) | Potency (MCC-26) | Potency (MKL-1) | Potency (MKL-2) | Potency (UISO) | Potency (WaGa) | Potency (C33A) | Potency (CAOV3) | Potency (CASKI) | Potency (Es-2) | Potency (HeLa) | Potency (Hek293T) | Potency (JEG-3) | Potency (PA-1) | Potency (SKOV3) | Potency (Tov-21-G) | Potency (Tov112D)

O=C1OC2(c3ccc(O)cc3Oc3cc(O)ccc32)c2ccccc21
inactive: Potency (MCC-13) | Potency (MCC-26) | Potency (MKL-1) | Potency (MKL-2) | Potency (UISO) | Potency (WaGa) | Potency (C33A) | Potency (CAOV3) | Potency (CASKI) | Potency (Es-2) | Potency (HeLa) | Potency (Hek293T) | Potency (JEG-3) | Potency (OV90) | Potency (PA-1) | Potency (SKOV3) | Potency (Tov-21-G) | Potency (Tov112D) | activity, negative = cell killing [1, 2] -8.7% and -8.22% | activity, negative = cell killing [1, 3] -3.66% and -8.86% | activity, negative = cell killing [1, 4] -6.74% | activity, negative = cell killing [1, 5] 11.7% and -10.7%
